PubChem BioAssay AID1159580 (chemical genetic matrix, 2015)
“And” between values parts separate entries of the source, which are not always exact repeats. Identical values can stand only once. The whole screen tested about 5,500 compounds, of which about 2,000 (36%) were called active. Another 18% or so got no clear call; they are omitted. Cut-off read from the data, not from the text of the source: active = normalized growth mostly below about 0.91 (no sharp cut-off); inconclusive = no clear call, values can overlap the other calls; inactive = mostly above about 0.92. The list shows a part of the results.

Test: chemical genetic growth profiling, strain panel (AID 1159580);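 note: tested at 20 µM; growth read once vehicle control cultures reached saturation at 30 °C; 1 = growth at the plate median or of vehicle wells; lower values mean less growth of the strain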
Conditions: S. cerevisiae deletion strains, growth OD

Measured: normalized growth

C=C[C@@H](C1=CC(=O)C(OC)=C(OC)C1=O)c1ccccc1
0.892 (inactive) and 0.782 (active): locus YJL095W, strain BCK1, stronger effect = lower value
inactive: locus YBR171W, strain sec66, stronger effect = lower value 0.996 | locus YBR229C, strain ROT2, stronger effect = lower value 0.989 | locus YCL029C, strain bik1, stronger effect = lower value 0.968 | locus YDL005C, strain med2, stronger effect = lower value 1 | locus YDL040C, strain nat1, stronger effect = lower value 1.01 | locus YDL074C, strain BRE1, stronger effect = lower value 0.962 | locus YDL101C, strain DUN1, stronger effect = lower value 0.97 | locus YDL185W, strain tfp1, stronger effect = lower value 0.945 | locus YDR001C, strain nth1, stronger effect = lower value 0.997 | locus YDR069C, strain doa4, stronger effect = lower value 0.995 | locus YDR101C, strain arx1, stronger effect = lower value 0.998 | locus YDR159W, strain sac3, stronger effect = lower value 1.02 | locus YDR195W, strain ref2 1.09 | locus YDR335W, strain msn5, stronger effect = lower value 0.977 | locus YEL037C, strain rad23, stronger effect = lower value 0.952 | locus YER016W, strain bim1, stronger effect = lower value 0.999 | locus YER110C, stronger effect = lower value 0.97 | locus YER111C, strain swi4, stronger effect = lower value 0.994 | locus YER155C, strain BEM2, stronger effect = lower value 0.985 | locus YGL078C, strain dbp3, stronger effect = lower value 0.966 | locus YGL167C, strain pmr1, stronger effect = lower value 0.972 | locus YHR079C, strain IRE1 (second series), stronger effect = lower value 0.96 | locus YHR079C, strain IRE1, stronger effect = lower value 0.888 | locus YIR030C, strain dcg1, stronger effect = lower value 0.967 | locus YJL129C, strain trk1, stronger effect = lower value 0.978 | locus YJL134W, strain LCB3, stronger effect = lower value 0.986 | locus YJL154C, strain vps35, stronger effect = lower value 1.01 | locus YJL187C, strain SWE1 (second series), stronger effect = lower value 0.977
active: locus YAL021C, strain ccr4, stronger effect = lower value 0.899 | locus YAL026C, strain drs2, stronger effect = lower value 0.405 | locus YAL030W, strain snc1, stronger effect = lower value 0.825 | locus YBL061C, strain skt5, stronger effect = lower value 0.859 | locus YBR009C, strain hhf1, stronger effect = lower value 0.273 | locus YBR021W, strain FUR4, stronger effect = lower value 0.516 | locus YBR023C, strain chs3, stronger effect = lower value 0.816 | locus YBR231C, strain swc5, stronger effect = lower value 0.742 | locus YBR279W, strain paf1, stronger effect = lower value 0.703 | locus YCL011C, strain gbp2, stronger effect = lower value 0.307 | locus YCL016C, strain dcc1, stronger effect = lower value 0.581 | locus YCL069W, strain vba3, stronger effect = lower value 0.45 | locus YCR088W, strain abp1, stronger effect = lower value 0.911 | locus YDL035C, strain GPR1, stronger effect = lower value 0.277 | locus YDL192W, strain arf1, stronger effect = lower value 0.266 | locus YDR137W, strain rgp1, stronger effect = lower value 0.694 | locus YDR150W, strain NUM1, stronger effect = lower value 0.61 | locus YDR162C, strain NBP2, stronger effect = lower value 0.0631 | locus YDR297W, strain sur2, stronger effect = lower value 0.802 | locus YDR318W, strain mcm21, stronger effect = lower value 0.181 | locus YDR334W, strain swr1, stronger effect = lower value 0.472 | locus YDR388W, stronger effect = lower value 0.827 | locus YDR392W, strain spt3, stronger effect = lower value 0.146 | locus YDR502C, strain sam2, stronger effect = lower value 0.665 | locus YEL003W, strain gim4, stronger effect = lower value 0.553 | locus YEL061C, strain CIN8 (second series), stronger effect = lower value 0.642 | locus YER015W, strain faa2, stronger effect = lower value 0.588 | locus YER155C, strain BEM2 (second series), stronger effect = lower value 0.413 | locus YER167W, strain BCK2, stronger effect = lower value 0.252 | locus YFR010W, strain ubp6, stronger effect = lower value 0.869 | locus YGL086W, strain mad1, stronger effect = lower value 0.142 | locus YGL173C, strain kem1, stronger effect = lower value 0.632 | locus YGL227W, strain vid30, stronger effect = lower value 0.473 | locus YGL240W, strain doc1, stronger effect = lower value 0.723 | locus YGL248W, strain PDE1, stronger effect = lower value 0.125 | locus YGL253W, strain hxk2, stronger effect = lower value 0.838 | locus YGR078C, strain PAC10, stronger effect = lower value 0.0851 | locus YGR135W, strain pre9, stronger effect = lower value 0.306 | locus YGR252W, strain gcn5, stronger effect = lower value 0.369 | locus YHR013C, strain ard1, stronger effect = lower value 0.507 | locus YHR027C, strain rpn1, stronger effect = lower value 0.775 | locus YHR030C, strain SLT2, stronger effect = lower value 0.0586 and 0.753 | locus YHR094C, strain hxt1, stronger effect = lower value 0.782 | locus YHR129C, strain ARP1, stronger effect = lower value 0.212 | locus YHR142W, strain chs7, stronger effect = lower value 0.603 | locus YHR200W, strain rpn10, stronger effect = lower value 0.788 | locus YIL066C, strain RNR3, stronger effect = lower value 0.148 | locus YIL073C, strain SPO22, stronger effect = lower value 0.341 | locus YIL125W, strain kgd1, stronger effect = lower value 0.919 | locus YJL092W, strain hpr5, stronger effect = lower value 0.883 | locus YJL095W, strain BCK1 (second series), stronger effect = lower value 0.468 | locus YJL115W, strain asf1, stronger effect = lower value 0.82 | locus YJL164C, strain tpk1, stronger effect = lower value 0.376 | locus YJL166W, strain qcr8, stronger effect = lower value 0.245 | locus YJL168C, strain set2, stronger effect = lower value 0.881 | locus YJR066W, strain TOR1, stronger effect = lower value 0.716
